Results: PubChem BioAssay (NCATS)
Records with an inconclusive call do not appear. Active and inactive are the calls of the source. The call rests on the fitted dose curve; in most records, active means well fitted inhibition curve with a large enough effect; inconclusive means small, poorly fitted or top-dose-only effect; inactive means flat fitted curve, though single readings scatter.

Columns and labels:
Experiment in all cases: qHTS profiling for inhibitors of Plasmodium falciparum proliferation (AID 504749); further: nearly all actives have a fitted effect of over 60% in size
Settings in all cases: P. falciparum in erythrocytes, SYBR Green DNA, 72 h; series mostly up to 28.7 µM
CP256 = system: CP256
Method in brief: (§1)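 Quantitative HTS: compounds pinned into medium, infected erythrocytes added (0.3% parasitemia, 2.5% hematocrit), 72 h culture at 37 C under 5% CO2. Saponin/Triton lysis with SYBR Green I, overnight RT, then fluorescence read.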

CP260 = system: CP260
Method in brief: as §1

CP262 = system: CP262
Method in brief: as §1

CP265 = system: CP265
Method in brief: as §1

CP266 = system: CP266
Method in brief: as §1

CP268 = system: CP268
Method in brief: as §1

CP269 = system: CP269
Method in brief: as §1

CP286 = system: CP286
Method in brief: as §1

CP291 = system: CP291
Method in brief: as §1

CP297 = system: CP297
Method in brief: as §1

CP305 = system: CP305
Method in brief: as §1

CP315 = system: CP315
Method in brief: as §1

CP325 = system: CP325
Method in brief: as §1

CP329 = system: CP329
Method in brief: as §1

CP335 = system: CP335
Method in brief: as §1

DFO2036 = system: DFO2036
Method in brief: as §1

DIV14 = system: DIV14
Method in brief: as §1

DIV30 = system: DIV30
Method in brief: as §1

Dd2 = system: Dd2
Method in brief: as §1

ECU = system: ECU
Method in brief: as §1

FAB9 = system: FAB9
Method in brief: as §1

GB4 = system: GB4
Method in brief: as §1

HB3 = system: HB3
Method in brief: as §1

JCK = system: JCK
Method in brief: as §1

N140 = system: N140
Method in brief: as §1

P93_24 = system: P93_24
Method in brief: as §1

P94_40 = system: P94_40
Method in brief: as §1

PAD = system: PAD
Method in brief: as §1

PC15 = system: PC15
Method in brief: as §1

PC26 = system: PC26
Method in brief: as §1

PC49 = system: PC49
Method in brief: as §1

SC27B = system: SC27B
Method in brief: as §1

TAB109 = system: TAB109
Method in brief: as §1

TAB113 = system: TAB113
Method in brief: as §1

TAB165 = system: TAB165
Method in brief: as §1

Measured: Potency

CCN(CC)CCO[C@H]1CC[C@@]2(C)C(=CC[C@@H]3[C@H]2CC[C@]2(C)C(=O)CC[C@H]32)C1
inactive: all assays above
